Data on eleven compounds can be found in PubChem BioAssay.

The assay in a line: RPMI8226 myeloma cell viability, profiling panel, resazurin fluorescence, basal, 24 h, PK04 Diversity Set (AID 1180).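 Further: RPMI8826 multiple myeloma cell line at 5000 cells per well; test concentration not given here.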 The settings on record: higher = more signal. For orientation: Resazurin is reduced to fluorescent resorufin, in cell work by metabolically active cells.
With `CC(=O)NCCCC[C@@H]1NC(=O)[C@@H]2C[C@H](C(=O)NCCCCCNC(=O)CS)[C@H](c3cccc(OCCO)c3)N2C1=O`, the z-score turned out to be 0.739.
The same measure for `COc1ccccc1CN1C(=O)c2ccccc2[C@@]2(Cc3ccccc3N(CC(C)C)C2=O)[C@@H]1c1ccc(CO)cc1`: -0.564; for `CC(CO)N1C(=O)[C@@H]2C3C(=O)OCCC/C=C\[C@H]3OC23C=CCN(C(C)(C)C)C(=O)[C@@H]13` (stereo partly specified): -0.178.
The same measure for `CC1(C)[C@@H]2CC(C(O)C3C=CC4C(=O)N(Cc5ccccc5)C(=O)C4N3n3cnnc3)=C[C@H]1C2` (stereo partly specified): -0.192.
The figure for `O=C1C[C@@](C(=O)NC2CC2)(c2ccc([N+](=O)[O-])cc2)[C@@H](c2ccc(CO)cc2I)N1C1CCCCC1` is -0.538.
As for `NC(=O)NCC#Cc1ccc2c(c1)[C@]1(C(=O)N2)[C@H](C(=O)Nc2nc3ccccc3s2)[C@H]2C(=O)O[C@H](c3ccccc3)[C@H](c3ccccc3)N2[C@@H]1c1ccccc1OCCO`, the z-score was -0.651.
The figure for `O=C1c2ccccc2[C@](Cc2ccccc2I)(C(=O)NCC(F)(F)F)[C@H](c2ccc(CO)cc2)N1Cc1ccccc1Cl` is 0.417; for `CCC[C@@H]1C[C@@]1(CCC)[C@@H](NS(=O)(=O)c1cccc2cccnc12)c1ccc(Cl)cc1` it is -0.0909; for `CCCC[C@@H]1C[C@H]1[C@@H](NC(=O)c1ccco1)c1ccc(-c2ccccc2)cc1` it is -1.29.
The figure for `Cc1ccc(S[C@]2(C(=O)NCCCN(C)C)CC(=O)N(Cc3cc(C(F)(F)F)cc(C(F)(F)F)c3)[C@@H]2c2ccc(CO)cc2)cc1` is -0.402; for `C=C[C@@H](COC(=O)OC(C)(C)C)N(Cc1ccc(OC)cc1)S(=O)(=O)c1ccc(Br)cc1` it is -0.918.
